# Reference: PubChem BioAssay (NCATS)
# Values joined by “and” are separate entries in the source; they are usually repeats but may differ in a detail not shown here. Equal entries are not always repeated. Inconclusive results are not listed. Active and inactive are the calls of the source. Unless noted, calls come from the whole dose curve; as a rule, active = well fitted curve in the direction sought with a large enough effect; inconclusive = small, poorly fitted or top-dose-only effect, or another doubt; inactive = no such curve, though single readings can be large; an effect the other way counts as inactive or inconclusive.
# Legend:
# [1] = qHTS assay for small molecule agonists of the antioxidant response element (ARE) signaling pathway measured by Nrf2-dependant transcriptional activity (AID 720636; active = well fitted curve in the direction sought with a large enough effect in the repeat runs; an effect the other way counts as inactive or inconclusive;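 note: HepG2 cells with an ARE-driven luciferase reporter; % of control where 0% means no effect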)
# Procedure, shortened: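 Attachment 6 hr at 37 C, then compound versus DMSO vehicle for 16 hr in ARE-luc HepG2 cells (1% dialyzed FBS); luminescence recorded 30 min after ONE-Glo addition at room temperature.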
# [2] = qHTS assay for small molecule agonists of the antioxidant response element (ARE) signaling pathway measured by Nrf2-dependant transcriptional activity - cell viability counter screen (AID 720653; active = well fitted curve in the direction sought with a large enough effect in the repeat runs; an effect the other way counts as inactive or inconclusive; note: % is set by controls: 0 for no effect and ±100 for the full control effect); settings: ARE-bla HepG2 viability, CellTiter-Glo ATP luminescence, 16 h; max response: stronger effect = lower value
# Procedure, shortened: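 ARE-bla HepG2 cells treated with compounds for 16 h at 37C; this counter screen measures viability as intracellular ATP by CellTiter-Glo luminescence after 30 min at room temperature.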
# [3] = qHTS Assay for Identifying Gametocytocidal Compounds (AID 743244); note: potency is the fitted concentration of half-maximal effect;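 for max response: % is set by controls: 0 for no effect and ±100 for the full control effect; actives lower the fluorescent signal which means gametocytes are killed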; settings: P. falciparum 3D7 stage III-V gametocytes, alamarBlue, 72 h; max response: stronger effect = lower value
# Procedure, shortened: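 Fluorescence at Ex 525/Em 598 nm, recorded 24 h after alamarBlue addition, reports residual metabolic activity of 3D7 gametocytes (stages III–V) following 72 h compound exposure at 37 °C, 5% CO2.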
# [4] = qHTS assay for cell viability of HEK293 cells (AID 743288); settings: ATP luminescence (CellTiter-Glo), 18 h; max response: stronger effect = lower value; note: % is set by controls: 0 for no effect and ±100 for the full control effect; nearly all actives have a fitted effect of over 50% in size
# Procedure, shortened: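 ATP luminescence (CellTiter-Glo) reports metabolically competent cell number after parental HEK293 cells, 2,000/well, were treated with DMSO-dissolved compounds for 18 h at 37 C; reagent incubation 30 min, room temperature.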
# [5] = qHTS assay for cell viability of the p53RE-bla HCT-116 cell line (AID 743292); note: % is set by controls: 0 for no effect and ±100 for the full control effect; nearly all actives have a fitted effect of over 55% in size
# Procedure, shortened: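 Compound-exposed HCT-116 (p53RE-bla) cells, 4,000 per well, were kept 16 h at 37 C following a 5 h preincubation. Cell number was estimated from total ATP by CellTiter-Glo luminescence read after 30 min at room temperature.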
# [6] = qHTS profiling of the MIPE4 collection as inhibitors of Plasmodium falciparum (3D7) proliferation (AID 743344; call rule not given here;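 note: scaled between DMSO vehicle wells and 0.29 µM artemisinin as full inhibition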); settings: P. falciparum 3D7 in erythrocytes, SYBR Green DNA fluorescence, 72 h; at 28.5 µM (top of the series) unless noted
# Procedure, shortened: (§1)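 Parasite DNA was quantified by SYBR Green I fluorescence (ex 485, em 535 nm) after overnight lysis in saponin/Triton buffer at room temperature. Cultures at 0.3% parasitemia and 2.5% hematocrit were first exposed to compound for 72 h at 37 C; signals were normalised to artemisinin (0.29 uM) and vehicle wells.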
# [7] = qHTS profiling of the MIPE4 collection as inhibitors of Plasmodium falciparum (DD2) proliferation (AID 743345; call rule not given here); settings: P. falciparum Dd2 in erythrocytes, SYBR Green DNA, 72 h; at 28.5 µM (top of the series) unless noted
# Procedure, shortened: as §1
# [8] = qHTS profiling of the MIPE4 collection as inhibitors of Plasmodium falciparum (DD2) proliferation (Rep 2) (AID 743346; call rule not given here); settings: P. falciparum Dd2 in erythrocytes, SYBR Green DNA, 72 h; at 28.5 µM (top of the series) unless noted
# Procedure, shortened: as §1
# [9] = qHTS profiling of the MIPE4 collection as inhibitors of Plasmodium falciparum (HB3) proliferation (AID 743347; call rule not given here;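 note: plate controls were DMSO vehicle wells for no effect and artemisinin wells for full effect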); settings: P. falciparum HB3 in erythrocytes, SYBR Green DNA, 72 h; at 28.5 µM (top of the series) unless noted
# Procedure, shortened: as §1
# [10] = High-throughput drug toxicity screening in the BPDCN cell line Gen2.2 (AID 1224824; call rule not given here;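 note: cells exposed to compounds for 48 h before reading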); settings: Gen2.2 BPDCN cells; at 45.8 µM (top of the series) unless noted
# Procedure, shortened: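 CellTiter-Glo luminescence after 48 h compound exposure of Gen2.2 cells; percent activity set with DMSO as 100% and bortezomib (9.2 uM final) as 0%. Cells seeded at 500 per well, RPMI + 10% FBS, 37 °C.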
# [11] = High-throughput drug toxicity screening in the BPDCN cell line Cal-1 (AID 1224825; call rule not given here); settings: Cal-1 BPDCN cell viability, qHTS; at 45.8 µM (top of the series) unless noted
# Procedure, shortened: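 CellTiter-Glo luminescence after 48 h compound exposure; percent activity scaled with DMSO as 100% and bortezomib (9.2 uM final) as 0%. Cal-1 cells seeded at 500/well in RPMI, 10% FBS, no phenol red.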
# [12] = qHTS assay for measurement of the activity of small molecule inhibitors on Zika virus induced Caspase-3 activity in human iPSC derived neural progenitor cells (hNPCs) (AID 1224857); note: % of control where 0% means no effect; nearly all actives have a fitted effect of over 65% in size
# Procedure, shortened: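 Zika virus (2 FFU/cell) infection of human iPSC-derived NPCs, 6 h, following 1 h compound preincubation. Read-out: Caspase-Glo 3/7 luminescence.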
# [13] = qHTS assay for measurement of the activity of small molecule inhibitors on Zika virus induced Caspase-3 activity in human astrocytoma cells (AID 1224859);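 note: plate controls were ZIKV-infected untreated cells for no effect and uninfected cells for full effect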
# Procedure, shortened: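 Caspase activation in ZIKV-infected SNB-19 cells (2 FFU/cell, 6 h) measured by Caspase-Glo 3/7 luminescence after 30 min RT; compound pre-incubated 1 h; normalised to uninfected and infected controls.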
# [14] = qHTS profiling for inhibitors of Plasmodium falciparum (3D7) proliferation (AID 743322);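 note: infected erythrocytes exposed to compound for 72 h before lysis; 100% = DMSO vehicle wells and 0% = 0.29 µM artemisinin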; settings: P. falciparum 3D7 proliferation; at 28.7 µM (top of the series)
# Procedure, shortened: as §1
# [15] = qHTS profiling for inhibitors of Plasmodium falciparum (DD2) proliferation (AID 743323; call rule not given here); settings: lower = more inhibition; at 28.7 µM (top of the series)
# Procedure, shortened: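 1536-well qHTS; infected RBCs 0.3% parasitemia/2.5% Hct final; cpd 72 h 37 C 5% CO2; lysis buffer + SYBR Green I, o/n RT dark; FI 485/535; norm. to 0.29 uM artemisinin and DMSO, plate-stack corrected.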
# [16] = qHTS profiling for inhibitors of Plasmodium falciparum (HB3) proliferation (AID 743324); settings: Plasmodium falciparum HB3 blood-stage proliferation; at 28.7 µM (top of the series);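 note: 100% = DMSO vehicle wells and 0% = artemisinin-treated control wells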
# Procedure, shortened: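 SYBR Green fluorescence (485 ex/535 em) of lysed cultures, incubated overnight at room temperature in the dark, quantifies parasite DNA. Infected erythrocytes at 0.3% parasitemia and 2.5% hematocrit were exposed 72 h; values normalized to DMSO and 0.29 uM artemisinin controls.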
# [17] = qHTS assay for small molecule antagonists of the retinoid-related orphan receptor gamma (ROR-gamma) signaling pathway - cell viability counter screen (AID 720652; active = well fitted curve in the direction sought with a large enough effect in the repeat runs; an effect the other way counts as inactive or inconclusive;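 note: CHO reporter cells with doxycycline-induced ROR-gamma expression; compound exposure lasted 16 hr before ATP read; % is set by controls: 0 for no effect and ±100 for the full control effect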)
# Procedure, shortened: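 Cytotoxicity counter screen: intracellular ATP (CellTiter-Glo luminescence) measured in the doxycycline-induced CHO RORE-luciferase reporter line after 16 hr compound exposure at 37 C, 5% CO2.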
# [18] = target: T1, Hexokinase-4 (Homo sapiens) + Glucokinase regulatory protein (Homo sapiens) (UniProt P35557+Q14397); test: qHTS assay for inhibitors of recombinant human GCK-GKRP interaction: Diaphorase-coupled assay (AID 743205)
# Procedure, shortened: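 Resorufin fluorescence (525/590 nm), read each minute over 30 min, reports GCK activity coupled via G6PDH and diaphorase. Reaction: 10 nM GST-GCK, 10 nM FLAG-GKRP, 5 mM glucose, 0.4 mM ATP, 0.15 mM NADP+, 0.1 mM resazurin.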
# [19] = target: T1, Hexokinase-4 (Homo sapiens) + Glucokinase regulatory protein (Homo sapiens); test: qHTS assay for inhibitors of recombinant human GCK-GKRP interaction: ADP-Glo assay (AID 743206);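 note: plate controls were DMSO plus enzyme for no effect and no enzyme for full effect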
# Procedure, shortened: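 Pin-transferred compounds meet a 15 nM GST-GCK/15 nM FLAG-GKRP/2 uM S6P mix (dispense concentrations). ATP is then added to 0.4 mM final with 5 mM glucose, and the reaction runs 60 min at room temperature. ADP is quantified luminescently.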
# [20] = target: T1, Hexokinase-4 (Homo sapiens) + Glucokinase regulatory protein (Homo sapiens); test: qHTS assay for inhibitors of recombinant human GCK-GKRP interaction: HTRF assay (AID 743207);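 note: 0% = DMSO with GCK present and -100% = DMSO wells lacking GCK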
# Procedure, shortened: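 HTRF read-out (ex 320 nm; 615/665 nm emission) after 60 min RT equilibration of 5 nM GST-GCK, 5 nM FLAG-GKRP, 2 uM S6P, compound and anti-FLAG/anti-GST detection antibodies; signal normalized between DMSO wells with and without GCK.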
# T1 sequence (P35557 whole entry, looked up): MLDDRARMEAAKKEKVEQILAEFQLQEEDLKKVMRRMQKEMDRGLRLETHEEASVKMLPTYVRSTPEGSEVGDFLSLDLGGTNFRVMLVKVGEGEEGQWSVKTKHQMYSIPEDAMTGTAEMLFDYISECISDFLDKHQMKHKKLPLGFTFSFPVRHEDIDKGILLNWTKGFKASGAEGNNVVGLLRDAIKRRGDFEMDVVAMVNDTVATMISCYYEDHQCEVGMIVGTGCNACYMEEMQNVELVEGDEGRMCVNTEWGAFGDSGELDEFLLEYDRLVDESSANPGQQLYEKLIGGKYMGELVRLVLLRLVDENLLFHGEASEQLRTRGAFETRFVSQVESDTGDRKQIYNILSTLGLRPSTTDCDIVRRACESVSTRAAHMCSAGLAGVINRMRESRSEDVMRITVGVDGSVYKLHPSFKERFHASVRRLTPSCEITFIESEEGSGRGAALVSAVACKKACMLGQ
# T1 sequence (Q14397 whole entry, looked up): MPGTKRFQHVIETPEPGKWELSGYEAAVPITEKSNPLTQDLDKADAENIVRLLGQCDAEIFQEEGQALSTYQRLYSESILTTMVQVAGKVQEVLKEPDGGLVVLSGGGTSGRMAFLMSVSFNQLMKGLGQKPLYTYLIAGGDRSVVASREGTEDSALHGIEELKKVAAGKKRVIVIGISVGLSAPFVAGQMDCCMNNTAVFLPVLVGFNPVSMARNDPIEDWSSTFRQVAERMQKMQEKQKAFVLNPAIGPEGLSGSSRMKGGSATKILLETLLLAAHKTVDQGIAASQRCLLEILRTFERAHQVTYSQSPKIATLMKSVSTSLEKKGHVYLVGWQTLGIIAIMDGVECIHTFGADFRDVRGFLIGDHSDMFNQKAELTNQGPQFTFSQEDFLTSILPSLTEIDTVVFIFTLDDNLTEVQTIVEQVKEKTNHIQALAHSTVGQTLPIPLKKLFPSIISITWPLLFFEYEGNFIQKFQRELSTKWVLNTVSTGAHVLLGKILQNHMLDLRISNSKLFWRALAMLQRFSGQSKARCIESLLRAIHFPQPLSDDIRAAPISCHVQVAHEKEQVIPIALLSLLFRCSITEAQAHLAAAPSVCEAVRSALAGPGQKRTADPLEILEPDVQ
smiles,measurement,setting,value
S=P(N1CC1)(N1CC1)N1CC1,outcome,[1],inactive
same,max response,[2],-3.97% (inactive)
same,max response,[3],9.1% (inactive) and 8.65% (inactive)
same,max response,[4],-14.8% (inactive)
same,Potency,[5],inactive
same,"parasite growth, % of DMSO control",[6],11.7%
same,"parasite growth remaining, % of DMSO control (lower = more inhibition)",[7],24.7%
same,"parasite growth, % of control (lower = inhibition)",[8],15.4%
same,"growth, % of control",[9],3.94%
same,"cell viability, % of control (lower = more cytotoxic)",[10],92%
same,viability (% of control),[11],27.1%
same,Potency,[12],inactive
same,Potency,[13],inactive
CC(C)C[C@H](NC(=O)[C@H](CCc1ccccc1)NC(=O)CN1CCOCC1)C(=O)N[C@@H](Cc1ccccc1)C(=O)N[C@@H](CC(C)C)C(=O)[C@@]1(C)CO1,Potency,[3],11.8 nM (active)
same,remaining parasite growth % (stronger effect = lower value),[14],-0.503%
same,"activity, percent of control",[15],-1.29%
same,"remaining proliferation (% of control), lower = more inhibition",[16],0.46%
same,"parasite growth, % of DMSO control",[6],5.1%
same,"parasite growth remaining, % of DMSO control (lower = more inhibition)",[7],7.08%
same,"parasite growth, % of control (lower = inhibition)",[8],9.09%
same,"growth, % of control",[9],6.02%
same,"cell viability, % of control (lower = more cytotoxic)",[10],5.77%
same,viability (% of control),[11],3.67%
same,Potency,[12],inactive
same,Potency,[13],inactive
COc1ccc2c(c1)c(CC(=O)OCC(=O)O)c(C)n2C(=O)c1ccc(Cl)cc1,max response,[3],-13.1% (inactive)
same,"parasite growth, % of DMSO control",[6],78.3%
same,"parasite growth remaining, % of DMSO control (lower = more inhibition)",[7],104%
same,"parasite growth, % of control (lower = inhibition)",[8],68.6%
same,"growth, % of control",[9],80.2%
same,"cell viability, % of control (lower = more cytotoxic)",[10],144%
same,viability (% of control),[11],119%
same,Potency,[12],inactive
same,Potency,[13],inactive
O=C(N[C@H](CO)[C@H](O)c1ccc([N+](=O)[O-])cc1)C(Cl)Cl,outcome,[1],inactive
same,Potency,[17],inactive
same,max response,[2],3.1% (inactive) and 1.36% (inactive)
same,max response,[3],-4.26% (inactive) and -6.91% (inactive)
same,max response,[4],-6.51% (inactive) and -1.46% (inactive)
same,Potency,[5],inactive
same,"parasite growth, % of DMSO control",[6],94.4%
same,"parasite growth remaining, % of DMSO control (lower = more inhibition)",[7],100%
same,"parasite growth, % of control (lower = inhibition)",[8],83.1%
same,"growth, % of control",[9],105%
same,"cell viability, % of control (lower = more cytotoxic)",[10],136%
same,viability (% of control),[11],116%
same,Potency,[12],inactive
same,Potency,[13],inactive
CC(=O)[C@H]1CC[C@H]2[C@@H]3CC=C4C[C@@H](O)CC[C@]4(C)[C@H]3CC[C@]12C,max response,[3],11.7% (inactive)
same,"parasite growth, % of DMSO control",[6],89.9%
same,"parasite growth remaining, % of DMSO control (lower = more inhibition)",[7],88.9%
same,"parasite growth, % of control (lower = inhibition)",[8],85.3%
same,"growth, % of control",[9],65.7%
same,"cell viability, % of control (lower = more cytotoxic)",[10],106%
same,viability (% of control),[11],107%
same,Potency,[12],inactive
same,Potency,[13],inactive
Cc1cc(NS(=O)(=O)c2ccc(N)cc2)no1,outcome,[1],inactive
same,Potency,[17],inactive
same,max response,[2],3.89% (inactive)
same,max response,[3],-4.78% (inactive)
same,max response,[4],-9.46% (inactive)
same,Potency,[5],inactive
same,"cell viability, % of control (lower = more cytotoxic)",[10],56.5%
same,viability (% of control),[11],82.3%
same,Potency,[12],inactive
same,Potency,[13],inactive
COc1cc2nc(N3CCCN(C)CC3)nc(NC3CCN(Cc4ccccc4)CC3)c2cc1OC,outcome,[18],inactive
same,outcome,[19],inactive
same,outcome,[20],inactive
same,Potency,[3],1180 nM (active)
same,remaining parasite growth % (stronger effect = lower value),[14],0.848%
same,"activity, percent of control",[15],0.575%
same,"parasite growth, % of DMSO control",[6],4.4%
same,"parasite growth remaining, % of DMSO control (lower = more inhibition)",[7],6.59%
same,"parasite growth, % of control (lower = inhibition)",[8],7.33%
same,"growth, % of control",[9],8.7%
same,"cell viability, % of control (lower = more cytotoxic)",[10],9.38%
same,viability (% of control),[11],4.13%
same,Potency,[12],inactive
same,Potency,[13],inactive
O=C(O)CCn1c2c(c3ccccc31)C[C@H](NS(=O)(=O)c1ccc(F)cc1)CC2,"cell viability, % of control (lower = more cytotoxic)",[10],124%
same,viability (% of control),[11],118%
same,Potency,[12],inactive
CC[C@H](C)C(=O)O[C@H]1C[C@@H](C)C=C2C=C[C@H](C)[C@H](CC[C@@H]3C[C@@H](O)CC(=O)O3)[C@H]21,outcome,[1],inactive
same,max response,[2],-3.79% (inactive)
same,max response,[3],4.74% (inactive)
same,max response,[4],-9.34% (inactive)
same,Potency,[5],inactive
same,"parasite growth, % of DMSO control",[6],73.9%
same,"parasite growth remaining, % of DMSO control (lower = more inhibition)",[7],103%
same,"parasite growth, % of control (lower = inhibition)",[8],83.7%
same,"growth, % of control",[9],85.6%
same,"cell viability, % of control (lower = more cytotoxic)",[10],8.11%
same,viability (% of control),[11],84.4%
same,Potency,[12],inactive
same,Potency,[13],inactive
